Bioassay records deposited in PubChem by National Center for Advancing Translational Sciences (NCATS).
TRPV1 ag – HTS Assay for Compounds that Act as Agonists of the Vanilloid Receptor 1 | Transient receptor potential cation channel subfamily V member 1 (Homo sapiens), Q8NER1 | TRPV1-expressing cells, Fluo-8 calcium influx, agonist mode | activation, % at 8.33 µM | actives 0.19% (n = 320,000); in the data active = activation above about 80%; inconclusive = between about 30% and that limit
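Fluo-8 calcium influx in TRPV1-expressing cells, kinetic read (ex 480/em 520 nm). Compound added and read 3 min for agonist activity, followed by capsaicin at EC20 final and 2 min further read for enhancement.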
D1 potentiator – Potentiators of Human D1 Dopamine Receptor: qHTS; HEK293 TREx D1 cells, calcium flux, dopamine EC20 potentiation; actives 0.036% (n = 360,000); potentiation, % at 10 µM; D(1A) dopamine receptor (Homo sapiens), P21728; in the data active = potentiation above about 30%
Target sequence (P21728 whole entry, looked up): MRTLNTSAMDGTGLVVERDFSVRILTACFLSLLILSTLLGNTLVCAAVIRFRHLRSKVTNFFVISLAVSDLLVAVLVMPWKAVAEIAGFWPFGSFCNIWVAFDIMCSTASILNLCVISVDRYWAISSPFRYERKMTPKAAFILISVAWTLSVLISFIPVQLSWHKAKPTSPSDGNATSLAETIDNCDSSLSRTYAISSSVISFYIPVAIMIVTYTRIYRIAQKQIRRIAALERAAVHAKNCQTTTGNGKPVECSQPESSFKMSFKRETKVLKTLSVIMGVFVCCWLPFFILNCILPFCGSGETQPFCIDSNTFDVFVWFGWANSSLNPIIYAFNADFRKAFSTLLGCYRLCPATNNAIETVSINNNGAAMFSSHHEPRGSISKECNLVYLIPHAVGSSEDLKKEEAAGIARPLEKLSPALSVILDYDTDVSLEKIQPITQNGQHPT
TRPV1 PAM – HTS Assay for Compounds that Act as Potentiators of the Vanilloid Receptor 1; Transient receptor potential cation channel subfamily V member 1 (Homo sapiens), Q8NER1; TRPV1-expressing cells, Fluo-8 calcium influx, capsaicin EC20 potentiation; potentiation, % at 8.33 µM; actives 0.02% (n = 320,000); AID 540277, 2011; in the data active = potentiation above about 80%; inconclusive = between about 30% and that limit
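Cells expressing TRPV1 were dye-loaded with Fluo-8 and read kinetically: 10 s baseline, 3 min after compound (agonist portion), then 2 min after EC20 capsaicin (allosteric enhancer portion). Calcium-bound dye fluorescence at 480/520 nm.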
D1 ag – Allosteric Agonists of the Human D1 Dopamine Receptor: qHTS; D(1A) dopamine receptor (Homo sapiens), P21728; activation, % at 2 µM; actives 1% (n = 360,000); HEK293 T-REx D1 cells, calcium flux, agonist mode; in the data active = activation above about 30%
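Agonism was scored from calcium flux recorded over 180 s (1 read/s) after pintool compound addition, following a 10-cycle baseline. Cells were inducible force-coupled HEK293 TREx D1, plated overnight at 30 C and loaded with no-wash calcium dye.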
D1 antag – Antagonist of Human D 1 Dopamine Receptor: qHTS. actives 3.2% (n = 360,000). activity change, negative = inhibition, % at 10 µM. HEK293 TREx D1 cells, calcium flux, dopamine EC80; hits give low values. AID 504652, 2011. D(1A) dopamine receptor (Homo sapiens), P21728; in the data active = activity change below about -30%
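Tetracycline-induced HEK293 T-REx cells with force-coupled D1 receptor were loaded with a no-wash calcium dye. Compound was added after a 10 s baseline and read kinetically for 180 s; EC80 dopamine was then added and calcium flux followed another 180 s.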
A number is an active result; 0 = inactive; ? = inconclusive; - = no result shown; ! = a repeat was not active. Shown are actives, neighbours in structure and some others; about 4.2% of the full set was active somewhere.

SMILES	TRPV1 ag	D1 potentiator	TRPV1 PAM	D1 ag	D1 antag
COc1cc2c(cc1OC)C(COc1ccccc1OC)N(C(C)=O)CC2 (stereo not given)	0	0	0	0	-49
COc1cc(NC(=O)C(OC(=O)CNC(=O)c2ccccc2)c2ccccc2)c(OC)cc1Cl (stereo not given)	-	0	-	0	0
C=CCc1c(C)nc2c(-c3ccccc3)cnn2c1N1CCOCC1	0	0	0	0	-32
COc1cc2nc(CN3CCN(S(=O)(=O)c4c(F)cccc4F)CC3)[nH]c(=O)c2cc1OC	0	-	0	0	-32.4
COCCN(CC(=O)NCC1CCCO1)C(=O)CCC(=O)Nc1cc(C)ccn1 (stereo not given)	0	0	0	0	-37.1
Cc1ccc(Sc2ccc(NC(=O)CCl)cc2)c(C)c1	?	0	0	0	-73
CN(CC(=O)Nc1ccc(F)c(Cl)c1)S(=O)(=O)c1cccc2nsnc12	0	0	0	0	-34.2
O=C(Nc1ccc(F)cc1)N1CCN(CCc2ccccc2)CC1	?	0	0	0	-
Cc1[nH]c2ccccc2c1SCC(=O)N1CCOCC1	0	0	0	0	0
CC(C)OC(=O)/C(C#N)=C\c1cccnc1	0	0	0	0	0
Cc1nc2ccccc2n1CC(O)COc1ccccc1Cl (stereo not given)	0	0	0	0	-45.8
Cc1cccc(CNC(=O)c2ccc(NC(=O)N3CCSc4ccccc43)cc2)c1	-	0	-	0	0
COc1ccc(-c2nc3scc(CCNS(=O)(=O)c4ccc5c(c4)OCCO5)n3n2)cc1OC	-	0	-	0	-
O=C(CSc1nc(-c2ccccc2)nn1C(=O)c1ccccc1)Nc1cccc([N+](=O)[O-])c1	0	0	0	0	-34
Clc1ccc(CCNC(c2nnc(-c3ccccc3)o2)c2ccccc2Cl)cc1 (stereo not given)	-	0	-	68.8	0
Cc1ccc(NC(=S)N/N=C/c2ccc([N+](=O)[O-])s2)cc1	0	0	0	31	0
COc1ccc(S(N)(=O)=O)cc1C(=O)OCCCOc1ccc(F)cc1	0	0	0	0	-34.5
COc1ccc(-c2cn(Cc3ccc4ccccc4c3)nn2)cc1	0	0	0	0	-31.9
O=C(NNC(=O)c1cc(Br)ccc1O)c1csc(N2CCOCC2)n1	0	0	0	0	0
Cc1cc([N+](=O)[O-])nn1CCCC(=O)Nc1ccc(Cl)cc1Cl	0	0	0	0	-38.5
COc1ccc2c(c1)CCc1c(C(=O)Nc3c(C)nn(Cc4ccc(Cl)cc4)c3C)noc1-2	-	0	-	0	0
CCOc1ccc(/C=C/c2nc(C#N)c(NCc3ccc(OC)cc3)o2)cc1	-	0	-	0	0
Cc1ccc(Oc2ccc(NC(=O)Cn3ccsc3=N)cc2)cc1	0	0	0	85	0
Cc1ccc(-c2c(C)n3c4c(=O)n(C)c(=O)n(C)c4nc3n2-c2cccc(O)c2)cc1	-	0	-	0	0
N#Cc1c(-c2cccnc2)c2c([nH]c1=O)-c1ccccc1OC2	0	0	0	0	-31.1
SMILES	TRPV1 ag	D1 potentiator	TRPV1 PAM	D1 ag	D1 antag
O=C1C(=O)N(Cc2ccco2)C(c2cccc(Cl)c2)/C1=C(\O)c1ccc2c(c1)OCCO2 (stereo not given)	0	0	0	0	-53
C/C(=N\NC(=S)NCc1ccccc1)c1ccc(C#N)cc1	0	0	0	0	-32.8
Cc1cc(C(=O)N/N=C\c2cc(C(C)(C)C)ccc2O)n[nH]1	0	0	0	0	0
Cc1nn(C)c(C)c1N1C(=O)c2cccc3c(Br)ccc(c23)C1=O	0	0	?	0	0
CN(C)S(=O)(=O)NCc1ccc2c(c1)OCO2	0	0	0	0	0
Cc1ccc2oc(=O)n(CCCOc3ccccc3)c2c1	0	0	0	0	0
O=C(Cn1ncc2c(=O)oc3ccccc3c21)NCCCN1CCCC1=O	0	0	0	0	0
Cc1cccc(NC(=O)C2CCN(S(=O)(=O)c3ccc4c(c3)CCCC(=O)N4)CC2)c1	-	0	-	0	0
COC(=O)c1cc(NC(=O)c2cccs2)ccc1N1CCOCC1	0	0	0	0	0
Cc1c(Cl)cccc1NC(=S)NN	0	0	0	0	0
COc1ccc(C)cc1Nc1n[n+](-c2ccccc2)c(-c2c(OC)ccc3ccccc23)s1	0	0	0	46	-91
CCCC(=O)n1nc(-c2cccnc2)nc1NCc1ccccc1	0	0	0	0	-42!
O=C1CCCCC1C(O)c1ccc(Cl)cc1 (stereo not given)	0	0	0	0	-74
O=C(O)CCCCCN1C(=O)/C(=C\c2cn(-c3ccccc3)nc2-c2cccs2)SC1=S	0	0	0	0	0
Cc1ccc(C)c(NC(=O)C(=O)NCCc2csc(-c3cccc(F)c3)n2)c1	-	0	-	0	0
Cc1c(O)ccc(-c2n[nH]c(C(=O)O)c2-c2nc3ccccc3s2)c1O	0	0	0	0	0
CCCc1nn2c(=O)cc(COC(=O)c3ccccc3NC(=O)c3ccc(OCC)cc3)nc2s1	-	0	-	0	0
O=C(c1ccncc1)c1ccc(NC(=O)c2cccs2)cc1	?	0	0	0	-35
CCC(C)NC(=O)Cn1cnc2sc(C)c(S(=O)(=O)N3CCN(c4ncccn4)CC3)c2c1=O (stereo not given)	0	0	0	0	0
CN(Cc1ccccc1)C(=O)CSc1nc2ccsc2c(=O)n1-c1ccc(F)cc1	-	0	-	0	0
CCCn1c2ccccc2c2cnn(CC(=O)NCC3CCN(Cc4ccc(F)cc4)CC3)c(=O)c21	-	0	-	0	0
CCn1cc(C(=O)NC(C)C)c(=O)c2cc(F)c(N3CCN(C(=O)c4ccco4)CC3)cc21	0	0	0	0	-31
Cc1ccc2oc(=O)c3cnn(CC(=O)NCCC(C)C)c3c2c1	0	0	0	0	-37.3
O=C(CSc1nccc(=O)[nH]1)NCc1ccc2c(c1)OCO2	0	0	0	0	-35.1
COc1ccc(CNC(=O)Cc2csc(NC(=O)Nc3ccccc3OC)n2)cc1	0	0	0	0	-35
SMILES	TRPV1 ag	D1 potentiator	TRPV1 PAM	D1 ag	D1 antag
COCCOC1CCN(Cc2cn(Cc3ccccc3)nc2-c2cc3ccccc3o2)CC1	0	0	0	0	0
Cn1c(-c2ccc(Cl)nc2)nc2cc(Cl)ccc21	0	0	0	0	-33
Clc1cccc(Cl)c1CSc1nnc(-c2ccncc2)s1	0	0	0	144	0
N#Cc1ccc(NC(=O)Nc2ccc(Cl)cc2)cc1	0	0	0	31.0	-41.3
CCOC(=O)c1cc(-c2ccc(C)cc2)n(CCC(=O)NCCN(C)C)c1C	0	0	0	63	0
Cc1nc(C)c(-c2ccc(SCC(=O)Nc3cccc(C)c3C)nn2)s1	-	0	-	0	0
COC(=O)c1c(C)oc2ccc(N(C(C)=O)S(=O)(=O)c3ccccc3)cc12	0	0	0	0	-66.3
